For 13 molecules, binding signal results are on record in paper PMC12864922, “TDP-43 directly inhibits mRNA accumulation in neurites through modulation of mRNA stability”.

To fix the notation:
B1: ENSMUSG00000043670.39|Diras1 (ssRNA)
RNA: GGGAGUUCUACAGUCCGACGAUCGCUUCGAUAUCCGCAUGCUAGCUCCUGCUCCUUCUCCCCCUCCUUCCUUCCUUUGCCUUGCCCCUCCCUCCUCCAUCUCUCUUCCCUCUUCCUGUCCCCACCAGCCUACAGUAAGGUUGGGCUCCAUCCCUGCCUCUUCACACCUCCAUAGCUUCAUCCUUUGCAGACCUCUCCCUCUAUAUCUCUUUGCUCCCCCACCCCCAUUCUAUCUGCACCCCACAACCACACACUGGAGGUUUGAUCCCUGUGGAUCUGAAAACAGGGACCUGGCUAAGGAACUCUCUUGCGGUCGCACUAGUGUGGAAUUCUCGGGUGUCAAGG
B2: ENSMUSG00000061578.1409|Ksr2 (ssRNA)
RNA: GGGAGUUCUACAGUCCGACGAUCGCUUCGAUAUCCGCAUGCUAGGACCUCAGGCCCACUGUUUUCUCCAUGUCUGUCUGUACUGACUGUUGCAGAAUGAGCUGAUGUAUGAUCUUGAUUCUCCAUUUUCCUUCUGGACCACAUGUCUCUUCCUUUUCCUUUUUAGAUCUGUCUUGCUCUCUGUCUCUCUCACUCAUUGCCAACAUGUUGCUGGGAAAGAAUAUUUGAUUUAGAUGCCAAUCAGGAAGGCAAGUAGGAUGGAUGGAUGAGUGAGUGGAUAGGUAGGUAUAUAAAUGGAUGGAUGCUCUUGCGGUCGCACUAGUGUGGAAUUCUCGGGUGUCAAGG
B3: ENSMUSG00000043670.199|Diras1 (ssRNA)
RNA: GGGAGUUCUACAGUCCGACGAUCGCUUCGAUAUCCGCAUGCUAGUCCAGGAGACUUGAGUGGCUCCUGGGCCUGUGUCCCACCCAGAUGAGGGUGACUUAGAAUUCUGUGUUUAUGUGCCUGUGUGUGUGGAUGGGUGUGUGUCUGUCUUGGGAUGGGGUGUUCUUGCACCACUUUGUGUUCUUAGUGAGACCACAGUGUAAGUGGCCGUGUGUGUGUGUGGGGGGGGGCACCUAGACAUUGUGGUGUGUCUGUAUGGCUCUGUGUUUUCAGGGGUGGGUGACACAGGCCUGUCUGAUGAGCACUCUUGCGGUCGCACUAGUGUGGAAUUCUCGGGUGUCAAGG
B4: ENSMUSG00000043670.204|Diras1|34:38;48:57;63:70;103:107;136:148;172:177;180:184;189:193 (ssRNA)
RNA: GGGAGUUCUACAGUCCGACGAUCGCUUCGAUAUCCGCAUGCUAGUGUCCCACCCAGAUGAGGGUGACUUAGAAUUCACACAUUAUGUGCCACACACACACGAUGGCACACACACUGUCUUGGGAUGGGGUGUUCUUGCACCACUUACACAUCUUAGUGAGACCACAGUGUAAGUGGCCCACACACACACACGGGGGGGGCACCUAGACAUUGUGCACACACUCAUACGCUCACACAUUUCAGGGGUGGGUGACACAGGCCUGUCUGAUGAGCACCAGGUCUGUUCCAGGCUGUGGCAAGCUGGCUCUUGCGGUCGCACUAGUGUGGAAUUCUCGGGUGUCAAGG
B5: ENSMUSG00000043670.201|Diras1 (ssRNA)
RNA: GGGAGUUCUACAGUCCGACGAUCGCUUCGAUAUCCGCAUGCUAUGAGUGGCUCCUGGGCCUGUGUCCCACCCAGAUGAGGGUGACUUAGAAUUCUGUGUUUAUGUGCCUGUGUGUGUGGAUGGGUGUGUGUCUGUCUUGGGAUGGGGUGUUCUUGCACCACUUUGUGUUCUUAGUGAGACCACAGUGUAAGUGGCCGUGUGUGUGUGUGGGGGGGGGCACCUAGACAUUGUGGUGUGUCUGUAUGGCUCUGUGUUUUCAGGGGUGGGUGACACAGGCCUGUCUGAUGAGCACCAGGUCUGUUCCUCUUGCGGUCGCACUAGUGUGGAAUUCUCGGGUGUCAAGG
B6: ENSMUSG00000043670.195|Diras1 (ssRNA)
RNA: GGGAGUUCUACAGUCCGACGAUCGCUUCGAUAUCCGCAUGCUAAGCCCCUGUGGUAUCUGCGAGACUGUCCAGGAGACUUGAGUGGCUCCUGGGCCUGUGUCCCACCCAGAUGAGGGUGACUUAGAAUUCUGUGUUUAUGUGCCUGUGUGUGUGGAUGGGUGUGUGUCUGUCUUGGGAUGGGGUGUUCUUGCACCACUUUGUGUUCUUAGUGAGACCACAGUGUAAGUGGCCGUGUGUGUGUGUGGGGGGGGGCACCUAGACAUUGUGGUGUGUCUGUAUGGCUCUGUGUUUUCAGGGGUGGGCUCUUGCGGUCGCACUAGUGUGGAAUUCUCGGGUGUCAAGG
B7: ENSMUSG00000043670.197|Diras1 (ssRNA)
RNA: GGGAGUUCUACAGUCCGACGAUCGCUUCGAUAUCCGCAUGCUAAUCUGCGAGACUGUCCAGGAGACUUGAGUGGCUCCUGGGCCUGUGUCCCACCCAGAUGAGGGUGACUUAGAAUUCUGUGUUUAUGUGCCUGUGUGUGUGGAUGGGUGUGUGUCUGUCUUGGGAUGGGGUGUUCUUGCACCACUUUGUGUUCUUAGUGAGACCACAGUGUAAGUGGCCGUGUGUGUGUGUGGGGGGGGGCACCUAGACAUUGUGGUGUGUCUGUAUGGCUCUGUGUUUUCAGGGGUGGGUGACACAGGCCUCUCUUGCGGUCGCACUAGUGUGGAAUUCUCGGGUGUCAAGG
B8: ENSMUSG00000043670.213|Diras1 (ssRNA)
RNA: GGGAGUUCUACAGUCCGACGAUCGCUUCGAUAUCCGCAUGCUAGUGGAUGGGUGUGUGUCUGUCUUGGGAUGGGGUGUUCUUGCACCACUUUGUGUUCUUAGUGAGACCACAGUGUAAGUGGCCGUGUGUGUGUGUGGGGGGGGGCACCUAGACAUUGUGGUGUGUCUGUAUGGCUCUGUGUUUUCAGGGGUGGGUGACACAGGCCUGUCUGAUGAGCACCAGGUCUGUUCCAGGCUGUGGCAAGCUGGCUCCUGGCUCAGAAGUGACAAAGCUGCAGUACAGAGGCCUCAGUGUGAGGUCAUCUCUUGCGGUCGCACUAGUGUGGAAUUCUCGGGUGUCAAGG
B9: ENSMUSG00000043670.216|Diras1 (ssRNA)
RNA: GGGAGUUCUACAGUCCGACGAUCGCUUCGAUAUCCGCAUGCUAGUCUUGGGAUGGGGUGUUCUUGCACCACUUUGUGUUCUUAGUGAGACCACAGUGUAAGUGGCCGUGUGUGUGUGUGGGGGGGGGCACCUAGACAUUGUGGUGUGUCUGUAUGGCUCUGUGUUUUCAGGGGUGGGUGACACAGGCCUGUCUGAUGAGCACCAGGUCUGUUCCAGGCUGUGGCAAGCUGGCUCCUGGCUCAGAAGUGACAAAGCUGCAGUACAGAGGCCUCAGUGUGAGGUCAUCACCUCACAGUGGCUACACUCUUGCGGUCGCACUAGUGUGGAAUUCUCGGGUGUCAAGG
B10: ENSMUSG00000043670.196|Diras1 (ssRNA)
RNA: GGGAGUUCUACAGUCCGACGAUCGCUUCGAUAUCCGCAUGCUAUGUGGUAUCUGCGAGACUGUCCAGGAGACUUGAGUGGCUCCUGGGCCUGUGUCCCACCCAGAUGAGGGUGACUUAGAAUUCUGUGUUUAUGUGCCUGUGUGUGUGGAUGGGUGUGUGUCUGUCUUGGGAUGGGGUGUUCUUGCACCACUUUGUGUUCUUAGUGAGACCACAGUGUAAGUGGCCGUGUGUGUGUGUGGGGGGGGGCACCUAGACAUUGUGGUGUGUCUGUAUGGCUCUGUGUUUUCAGGGGUGGGUGACACCUCUUGCGGUCGCACUAGUGUGGAAUUCUCGGGUGUCAAGG
B11: ENSMUSG00000043670.206|Diras1 (ssRNA)
RNA: GGGAGUUCUACAGUCCGACGAUCGCUUCGAUAUCCGCAUGCUAGAUGAGGGUGACUUAGAAUUCUGUGUUUAUGUGCCUGUGUGUGUGGAUGGGUGUGUGUCUGUCUUGGGAUGGGGUGUUCUUGCACCACUUUGUGUUCUUAGUGAGACCACAGUGUAAGUGGCCGUGUGUGUGUGUGGGGGGGGGCACCUAGACAUUGUGGUGUGUCUGUAUGGCUCUGUGUUUUCAGGGGUGGGUGACACAGGCCUGUCUGAUGAGCACCAGGUCUGUUCCAGGCUGUGGCAAGCUGGCUCCUGGCUCAGCUCUUGCGGUCGCACUAGUGUGGAAUUCUCGGGUGUCAAGG
B12: ENSMUSG00000043670.204|Diras1 (ssRNA)
RNA: GGGAGUUCUACAGUCCGACGAUCGCUUCGAUAUCCGCAUGCUAGUGUCCCACCCAGAUGAGGGUGACUUAGAAUUCUGUGUUUAUGUGCCUGUGUGUGUGGAUGGGUGUGUGUCUGUCUUGGGAUGGGGUGUUCUUGCACCACUUUGUGUUCUUAGUGAGACCACAGUGUAAGUGGCCGUGUGUGUGUGUGGGGGGGGGCACCUAGACAUUGUGGUGUGUCUGUAUGGCUCUGUGUUUUCAGGGGUGGGUGACACAGGCCUGUCUGAUGAGCACCAGGUCUGUUCCAGGCUGUGGCAAGCUGGCUCUUGCGGUCGCACUAGUGUGGAAUUCUCGGGUGUCAAGG
B13: ENSMUSG00000043670.200|Diras1 (ssRNA)
RNA: GGGAGUUCUACAGUCCGACGAUCGCUUCGAUAUCCGCAUGCUAGAGACUUGAGUGGCUCCUGGGCCUGUGUCCCACCCAGAUGAGGGUGACUUAGAAUUCUGUGUUUAUGUGCCUGUGUGUGUGGAUGGGUGUGUGUCUGUCUUGGGAUGGGGUGUUCUUGCACCACUUUGUGUUCUUAGUGAGACCACAGUGUAAGUGGCCGUGUGUGUGUGUGGGGGGGGGCACCUAGACAUUGUGGUGUGUCUGUAUGGCUCUGUGUUUUCAGGGGUGGGUGACACAGGCCUGUCUGAUGAGCACCAGGUCUCUUGCGGUCGCACUAGUGUGGAAUUCUCGGGUGUCAAGG

In all, about 9,900 sequences were measured (“r (bound/input frequency ratio)”: median about 0.7, highest 2% from about 6.5 on). Shown is part of a subset that was picked to be rich in the highest values.

Chain of TDP-43 (Q13148 whole entry): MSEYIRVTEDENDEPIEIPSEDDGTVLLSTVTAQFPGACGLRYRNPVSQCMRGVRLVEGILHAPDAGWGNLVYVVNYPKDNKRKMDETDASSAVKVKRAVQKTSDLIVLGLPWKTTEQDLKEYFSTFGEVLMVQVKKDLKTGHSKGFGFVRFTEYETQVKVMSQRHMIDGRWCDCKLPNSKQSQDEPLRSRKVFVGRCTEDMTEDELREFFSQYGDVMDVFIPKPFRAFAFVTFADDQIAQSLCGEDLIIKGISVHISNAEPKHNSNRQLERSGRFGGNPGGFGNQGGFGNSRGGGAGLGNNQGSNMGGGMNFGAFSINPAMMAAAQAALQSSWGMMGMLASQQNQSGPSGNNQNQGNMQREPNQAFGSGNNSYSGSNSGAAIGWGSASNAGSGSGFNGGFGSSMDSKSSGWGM

The assay has as its target TDP-43 (Homo sapiens, UniProt Q13148 1-414). The assay is described as follows: RNA Bind-n-Seq with designed 260-mer pool; 25 mM Tris-HCl, 150 mM KCl, 3 mM MgCl2, BSA (printed 500 mg/mL), 20 units/mL SUPERase IN; pH not stated; 500 nM RNA pool, 1 h, 4 C; TDP-43 5, 50, 500 nM; high values mean tight binding. The conditions noted are these: protein: recombinant; tags: SBP (GST cleaved off with PreScission; pGEX-GST-SBP). The method, boiled down: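 Binding (R) is the ratio of each oligo's mapped-read-normalized abundance in the bound fraction to its abundance in the input. To obtain it, SBP-tagged recombinant TDP-43 (5, 50 or 500 nM) on streptavidin beads was incubated with 500 nM of an in vitro-transcribed 260-nt 3′ UTR oligo pool for 1 h at 4 °C in 25 mM Tris-HCl, 150 mM KCl, 3 mM MgCl2, BSA and SUPERase IN. The RNA retained after washing was released with biotin, then reverse transcribed, amplified by PCR and sequenced.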
Turning to B1, the binding signal is 5.05 R (bound/input frequency ratio). Turning to B2, the binding signal was 1.55 R (bound/input frequency ratio). To B3 belongs 5.44 R (bound/input frequency ratio); to B4, 1.1 R (bound/input frequency ratio).

For B5, the binding signal was 4.7 R (bound/input frequency ratio). To B6 belongs 5.71 R (bound/input frequency ratio); to B7, 7.91 R (bound/input frequency ratio); to B8, 6.42 R (bound/input frequency ratio). Consider B9, for which the binding signal is 3.28 R (bound/input frequency ratio).

On to B10, for which the binding signal is 6.21 R (bound/input frequency ratio). For B11 the value was 6.69 R (bound/input frequency ratio); for B12, 6.58 R (bound/input frequency ratio); for B13, 11.3 R (bound/input frequency ratio).
